Measured values taken from PubChem BioAssay.
Values without a mark were called inactive. Calls of active or inactive are those of the source. Rule as the data show it: active = inhibition above about 36%; inactive = the rest.

These compounds were tested on transactivating tegument protein VP16 (Human herpesvirus 1) (assay: VP16 transactivation reporter inhibitors, counter-screen for SRC2 inhibitor project, cell-based, luminescence, single concentration (AID 652007)). Details: cell-based VP16 transactivation luciferase reporter, at 8.9 µM, active compounds read high.
For `O=C(CCCN1C(=O)/C(=C/c2ccccc2)SC1=S)NCCCn1ccnc1`, the inhibition was 35.9% (active).
Compound `Cn1c(=N)n(CC(=O)c2ccc(F)cc2)c2ccccc21` has an inhibition of -28.2%.
With `NC(=O)C1CCN(CCS(=O)(=O)c2ccc(Cl)cc2)CC1` the inhibition was -1.09%.
For `CCCCN1C[C@@H](COCc2ccccc2)Oc2cc(F)ccc2S1(=O)=O`, the inhibition was -1.24%.
`NCCOc1ccc(C2CCCCC2)cc1` gave an inhibition of -53.7%.
In the case of `CC1=CC(C)(C)Nc2ccc(OC(=O)CN3C(=O)c4ccccc4C3=O)cc21`, the inhibition is reported as -37.1%.
`CCc1ccc(/C=C2\SC(=S)N(CCCC(=O)NC3=NCCS3)C2=O)cc1` was tested, and the inhibition was 41.6% (active).
`CC(=O)Nc1nc(-c2ccc3c(c2)CCN3C(=O)C2CC2)c(C)s1` was tested, and the inhibition was 13.2%.
`O=C(NCCS(=O)(=O)N1CCN(c2ccc(F)cc2)CC1)c1ccc(Br)o1` was tested, and the inhibition was -22.6%.
In the case of `COc1cc(/C=C/C(=O)Nc2ccc(OC)c(S(=O)(=O)N3CCOCC3)c2)ccc1OC(F)F`, the inhibition is reported as 11%.
`C=CCN(CC#CCN(C)C(=O)c1cccn1C(=O)OC(C)(C)C)Cc1ccc(OC)cc1OC` gave an inhibition of -6.71%.
`CC(C)(C)c1ccc(Cn2c(=O)cnc3ccccc32)cc1` gave an inhibition of 22.6%.
Compound `CCc1ccc(/C=C2\SC(=S)N(CCC(=O)NC3=NCCS3)C2=O)cc1` has an inhibition of -67.3%.
For `CC(=O)Nc1ccc(Nc2nc(C)c([N+](=O)[O-])c(N(C)c3ccccc3)n2)cc1`, the inhibition was 32.4%.
With `COCCn1c(SCC(=O)/C=C2\N(C)c3ccccc3C2(C)C)nnc1-c1ccncc1` the inhibition was -4.56%.
`CCN(CC)S(=O)(=O)c1cccc(C(=O)N/N=C/c2cccc(O)c2O)c1` gave an inhibition of -46.8%.
`COc1ccc(S(=O)(=O)N/N=C\c2ccc3c(c2)OCO3)c(OC)c1` gave an inhibition of 10.4%.
In the case of `O=C(CCl)N(Cc1ccccc1)c1ccccc1`, the inhibition is reported as 26%.
With `Cc1ccc2cccc(NS(=O)(=O)c3ccccc3)c2n1` the inhibition was 75.5% (active).
With `Cn1nnnc1Sc1ncnc2scc(-c3ccc(C#N)cc3)c12` the inhibition was 12.5%.
Compound `O=[N+]([O-])c1cccc2cnccc12` has an inhibition of -10.2%.
With `COc1cc(OC)c2c(-c3cccc(-c4ccc(N(C)C)cc4)c3)cc(=O)oc2c1` the inhibition was -17.4%.
For `O=C(CCc1ccncc1)N1CCCC(Nc2ccc(F)c(F)c2)C1` (stereo not given), the inhibition was -3.61%.
Work on `O=C1CSC(c2ccc([N+](=O)[O-])cc2)N1c1ccc(O)cc1` (stereo not given) yielded an inhibition of 5.23%.
For `C=C(C(=O)c1ccccc1)C(c1ccccc1)C(C)C(=O)c1ccccc1` (stereo not given), the inhibition was 28.8%.
